An excerpt weighted towards active compounds, which were near 19% of everything screened.
IL1B secr inh: qHTS for Inhibitors of Inflammasome Signaling: IL-1-beta AlphaLISA Primary Screen | activity change, % at 57.5 µM | AID 743279, 2014 | THP-1 LPS/ATP IL-1B secretion, AlphaLISA, 16 h; active compounds read low | 4.7% of 360,000 active; in the data active = activity change below about -50%; inconclusive = mostly about -30% to -49%
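Secreted IL-1B measured by AlphaLISA bead assay after 16 h compound exposure of THP-1 cells; compounds (final up to 57.5 uM) added 1 h before LPS (250 ng/mL) and ATP (1.25 mM) stimulation; lower signal means less secretion.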
TDP1 block: qHTS Assay for Inhibitors of Tyrosyl-DNA Phosphodiesterase (TDP1); AID 485290, 2010; 0.28% of 350,000 active; Potency, µM (titrated, usually from 130 µM), hits mostly inhibitors; recombinant TDP1, AlphaScreen DNA substrate cleavage; Tyrosyl-DNA phosphodiesterase 1 (Homo sapiens), Q9NUW8; note: nearly all actives have a fitted effect of over 40% in size
Target sequence (Q9NUW8 whole entry, looked up): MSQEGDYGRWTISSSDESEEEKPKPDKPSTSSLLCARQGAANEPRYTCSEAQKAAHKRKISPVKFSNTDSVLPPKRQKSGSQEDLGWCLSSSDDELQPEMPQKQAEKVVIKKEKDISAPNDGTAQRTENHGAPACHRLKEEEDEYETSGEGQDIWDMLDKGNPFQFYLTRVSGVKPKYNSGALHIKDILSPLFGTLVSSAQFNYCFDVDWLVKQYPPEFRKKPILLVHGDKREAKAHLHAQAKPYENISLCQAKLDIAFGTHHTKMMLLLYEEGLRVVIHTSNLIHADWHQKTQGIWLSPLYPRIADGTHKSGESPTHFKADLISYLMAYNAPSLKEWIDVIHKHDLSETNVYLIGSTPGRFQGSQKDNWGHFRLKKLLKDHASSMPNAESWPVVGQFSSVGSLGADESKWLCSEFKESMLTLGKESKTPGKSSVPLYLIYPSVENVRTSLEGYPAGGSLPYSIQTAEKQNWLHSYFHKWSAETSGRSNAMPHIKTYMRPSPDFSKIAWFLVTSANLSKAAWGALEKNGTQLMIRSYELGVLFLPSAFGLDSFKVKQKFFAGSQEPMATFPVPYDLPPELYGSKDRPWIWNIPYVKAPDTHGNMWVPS
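Here, a 5' biotin and 3' phosphotyrosine-FITC DNA oligonucleotide reports Tdp1 activity: intact substrate bridges AlphaScreen beads, while cleavage leaves a 3' phosphate and drops signal. All incubations at room temperature.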
DT40 TDP1 CPT: qHTS for Inhibitors of human tyrosyl-DNA phosphodiesterase 1 (TDP1): qHTS in cells in presence of CPT; chicken DT40 Tdp1-/-;hTDP1 cells + 20 nM CPT, ATP luminescence, 48 h; Potency, µM (series often up to 46.2 µM), most hits filed as inhibitors; 12% of 420,000 active; AID 686979, 2013; note: nearly all actives have a fitted effect of over 55% in size
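Chicken DT40 Tdp1-/- cells complemented with human TDP1, 400 cells/well, exposed to compounds plus 20 nM camptothecin for at least 48 h at 37 C; viability read as ATP content by CellTiter-Glo luminescence.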
HepG2 viability: qHTS for Inhibitors of TGF-b: Cytotox Counterscreen; HepG2 CAGA-GFP viability, ATP luminescence, 18 h; 0.76% of 410,000 active; Potency, µM (top dose mostly 46.1 µM), most hits filed as cytotoxic
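CellTiter-Glo luminescence gave cytotoxicity after 18 hours at 37 degrees C. The cells were HepG2 CAGA-GFP in 1% FBS DMEM, stimulated with 500 pg/mL TGF-beta after compound addition. %Activity was normalised to no-cell wells (complete cell-killing) and DMSO (no toxicity), and curves were fitted and classified.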
TGFb SMAD3 inh: qHTS for Inhibitors of TGF-b; HepG2 CAGA-GFP TGF-b/SMAD3 reporter, GFP fluorescence, 18 h; TGF-beta stimulated, 500 pg/mL final; Potency, µM (top dose mostly 46.1 µM), hits mostly inhibitors; 1.2% of 410,000 active; note: nearly all actives have a fitted effect of over 65% in size
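Cell-based qHTS in HEPG2 carrying a CAGA-GFP Smad reporter; compounds added before 500 pg/mL final TGF-beta, 18 h incubation at 37 degrees C, GFP fluorescence quantified per cell by imaging cytometry.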
DT40 TDP1 no CPT: qHTS for Inhibitors of human tyrosyl-DNA phosphodiesterase 1 (TDP1): qHTS in cells in absence of CPT. DT40 Tdp1-/- hTDP1 cells, no CPT, ATP luminescence, 48 h. Potency, µM (top dose mostly 46.2 µM), actives largely listed as inhibitors. 15% of 420,000 active; note: nearly all actives have a fitted effect of over 55% in size
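Compound effects on proliferation are scored in DT40 Tdp1-/-;hTDP1 cells in the absence of CPT. ATP levels (CellTiter-Glo luminescence) are recorded after a ≥48 hr, 37 °C incubation.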
A number is an active result; – = inactive; ? = inconclusive; · = no result given; ! = a repeat was not active; [ ] = remark or other dose. Unless noted, calls come from the whole dose curve; as a rule, active = well fitted curve in the direction sought with a large enough effect; inconclusive = small, poorly fitted or top-dose-only effect, or another doubt; inactive = no such curve, though single readings can be large; an effect the other way counts as inactive or inconclusive.

SMILES | IL1B secr inh | TDP1 block | DT40 TDP1 CPT | HepG2 viability | TGFb SMAD3 inh | DT40 TDP1 no CPT
CCCN(CCC)CCc1c[nH]c2ccccc12 | · | · | 19.1µM | · | · | ?
CCc1ccc(N2C(=O)NC(=O)/C(=C/c3cccn3CCOc3ccc(C)cc3)C2=O)cc1 | – | – | 26µM | – | – | ?
CCOc1cc2c(cc1OCC)-n1cccc1C(c1cccc(OCC)c1O)NC2 (stereo not drawn) | – | · | ? | – | – | 16µM
O=CNc1ccc(OP(=O)(Oc2ccccc2)Oc2ccccc2)cc1 | – | – | – | – | – | –
CCOc1ccc(CNC(=O)CSc2c3c(nc4cc(Cl)ccc24)CCCC3)cc1 | · | – | ? | – | – | ?
CNC(=O)Oc1ccc2c(c1)C1(C)CCN(C)C1N2C (stereo not drawn) | · | – | 24µM | · | · | 30µM
CCC(CC)NCc1c[nH]c2ccccc12 | – | – | 4.11µM | – | – | 3.66µM
O=C(c1ccco1)N1CCN(C(=O)c2ccc(COc3ccc(Cl)cc3Cl)o2)CC1 | – | · | 26µM | – | – | ?
COc1ccc(NC(=O)CN2C3CCC2CC(O)(c2cccnc2)C3)cc1OC (stereo not drawn) | – | – | – | – | – | –
C=CC(=O)OCC(C)C | · | – | · | · | · | ·
COc1cc2c(cc1O)[C@H]1Cc3ccc(OC)c(O)c3CN1CC2 | · | –[21 µM] | · | · | · | ·
CCCOC(C(=O)OC1CCN(C)CC1)(c1ccccc1)c1ccccc1 | · | · | 21µM | · | · | 12µM
CN1CCC(OC(=O)Cc2ccccc2)CC1 | – | – | – | – | – | –
C/C=C(\C)C(=O)N[C@@H](c1ccccc1)[C@@H](O)C(=O)O[C@H]1C[C@@]2(O)[C@@H](OC(=O)c3ccccc3)C3[C@](C)(C(=O)[C@H](O)C(=C1C)C2(C)C)[C@@H](O)C[C@H]1OC[C@@]31OC(C)=O (stereo partly drawn) | – | · | 0.0461µM | – | – | 0.164µM
O=c1c2ccccc2nc(/C=C/c2ccc(O)cc2)n1-c1ccc(O)cc1 | – | · | ? | – | – | ?
C(=NN1CCCCCC1)c1c[nH]c2ccccc12 | – | · | – | – | – | –
Clc1cccc(C2NCc3ccccc3-n3cccc32)c1 (stereo not drawn) | – | · | ? | – | – | ?
Cc1ccc(Cl)c2sc(NC(=O)c3ccc(S(=O)(=O)N4CCCC4)cc3)nc12 | · | – | ? | – | – | ?
CC(C)[C@H]1C(=O)O[C@H](C(C)C)C(=O)N(C)[C@@H](C(C)C)C(=O)O[C@H](C(C)C)C(=O)N(C)[C@@H](C(C)C)C(=O)O[C@H](C(C)C)C(=O)N1C | – | – | 3.26µM | – | 5.62µM | 4.11µM
CC(C)c1ccc(-n2c(O)c(C=NCCN3CCNCC3)c(=O)[nH]c2=S)cc1 | – | · | – | – | – | –
COC(=O)C1=C(c2ccc(F)cc2OCc2ccccc2)C[C@@H]2CC[C@H]1N2C(=O)NCc1ccccc1Cl | – | – | ? | – | – | ?
CCCCCCCCCCCCCCCCOC[C@@H](COP(=O)([O-])OCC[N+](C)(C)C)OC(C)=O | · | – | ? | · | · | ?
CCCCCc1cc(O)c2c(c1)OC(C)(C)c1ccc(C)cc1-2 | · | · | 17µM | · | · | 9.4µM
CC(=O)CC(c1ccccc1)c1c(O)c2ccc(O)cc2oc1=O (stereo not drawn) | · | – | · | · | · | ·
CC(C)c1ccc(N2C(=O)NC(=O)/C(=C\c3cnc(-c4ccccc4)nc3)C2=O)cc1 | – | – | ? | – | – | ?
SMILES | IL1B secr inh | TDP1 block | DT40 TDP1 CPT | HepG2 viability | TGFb SMAD3 inh | DT40 TDP1 no CPT
Clc1ccc2c(c1)CCc1cccnc1C2=C1CCNCC1 | · | – | 6.5µM | · | · | 7.3µM
O=c1c2ccccc2nc(-c2ccoc2)n1-c1ccccc1Cl | – | – | 21µM | – | – | 16µM
Cc1cc[n+](Cc2ccccc2)cc1 | – | – | ? | – | – | ?
COc1cccc(NC(=O)Cn2cc(C(=O)c3ccccc3)c3ccccc32)c1 | · | – | ? | – | 10µM | ?
COc1cc2c(cc1OC)C13CCN4CC5=CCOC(CC(=O)O)C(C5CC41)C3N2 (stereo not drawn) | – | · | – | – | – | –
N#Cc1ccc(CN2CCCC3(CCN(C(=O)Oc4ccccc4)CC3)C2)cc1 | · | · | – | · | · | –
O=C(CCNC(=O)N1C[C@H]2C[C@@H](C1)c1cccc(=O)n1C2)Nc1cccc(Cl)c1 | – | · | – | – | – | –
CC(=O)C(Sc1ncnc2c1nnn2-c1ccc(F)cc1)C(=O)N(C)C (stereo not drawn) | – | – | 21µM | – | – | 21µM
N#Cc1cc2c(nc1SCC(=O)Nc1ccc(Cl)c(C(F)(F)F)c1)C1CCN2CC1 | · | – | 20.6µM | – | ? | 11.6µM
CC[C@]12CCCN3CCC4(c5ccccc5NC4C(C(=O)O)C1)C32 (stereo partly drawn) | · | – | ? | · | · | ?
C/C(N)=C(/C#N)C(=O)CSc1nc2cc(Cl)ccc2c(=O)n1-c1ccc(C)cc1 | – | – | – | – | – | ?
CCN(CC)Cc1c[nH]c2ccccc12 | – | – | 10.3µM | – | – | 16.4µM
COC1=C(C)C(=O)C2=C(C1=O)C(CO)N1C(C#N)C3CC4C(C1C2N1CCOC41)N3C (stereo not drawn) | -103 | · | 0.052µM | – | 7.1µM | 0.15µM
CN=C=S | · | – | · | · | · | ·
O=c1c2ccccc2nc(/C=C/c2ccccc2O)n1-c1ccc(Br)cc1 | · | –[12.3 µM] | ? | – | – | 16.4µM
COc1cc(/C=N/Nc2ccc(S(N)(=O)=O)cc2)cc(OC)c1OC | – | – | ? | – | – | 20.6µM
CCCCC/C=C\C/C=C\C/C=C\C/C=C\CCCC(=O)O | · | – | 30µM! | · | · | 24µM!
C=CCN1CC[C@]23CCCCC2[C@H]1Cc1ccc(O)cc13 (stereo partly drawn) | · | – | · | · | · | ·
Cc1cccc(NC(=O)Cn2cc(C(=O)c3ccccc3)c3ccccc32)c1 | · | – | ? | – | 10µM | ?
COc1ccc(Cn2c(O)c(/C=N/NC(=O)c3ccccc3)c(=O)[nH]c2=O)cc1 | – | – | – | – | – | ?
O=[N+]([O-])c1ccc(C(=Nc2ccccc2)N2CC2)cc1 | – | · | 8.2µM | – | – | 15µM
C=CC(C)=O | · | – | · | · | · | ·
COc1ccc(CN(CCc2c[nH]c3ccccc23)Cc2ccc(OC)cc2)cc1 | – | · | 16.4µM | – | ? | 14.6µM
Cc1ccc(S(=O)(=O)N[C@@H](CCCCN)C(=O)CCl)cc1 | – | – | 8.41µM! | – | – | 8.41µM!
Cc1cc(/C=C/c2ccnc3ccccc23)ccc1N(CCCl)CCCl | · | · | ? | – | – | 25µM

Screening results (PubChem BioAssay)
